Results reported in PubChem BioAssay AID624168 (Sanford-Burnham Center for Chemical Genomics, 2012).
About 800 (0.22%) of roughly 360,000 compounds were called active.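 The calls were made as follows: active = activation of at least 8% versus controls, or a plate z-score of at least 8; inactive = the rest.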 Many of the other results were omitted from the sample, so actives are more common in it than they were.

Assay: compounds raising alpha-dystroglycan glycosylation – uHTS, Pro5-aDG cells, AlphaScreen, primary screen (AID 624168);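 also: Pro5 are CHO cells carrying HIG-tagged alpha-DG that lacks glycosylation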
Settings: alpha-DG glycosylation AlphaScreen (IIH6), at 10 µM, active compounds read high, 0% Pro5, 100% B10-LARGE cell signal

| SMILES | activation |
| --- | --- |
| c1ccc2cc3c(NCCN4CCOCC4)ccnc3cc2c1 | 9% (active) |
| Cc1ccc(NS(=O)(=O)c2ccc(F)cc2)nc1 | -0.2% (inactive) |
| O=C(NCc1ccc(F)cc1)C1CCN(C(=O)Nc2ccc(F)cc2)CC1 | -0.1% (inactive) |
| CN(C)N1C(N)=C(C#N)C(c2ccc(Br)cc2)C2=C1CCCC2=O (stereo not given) | 0% (inactive) |
| CCCOc1ccc(C2NC(=O)NC(c3ccccc3)=C2C(C)=O)cc1OCC (stereo not given) | -0.1% (inactive) |
| O=C(Oc1ccccc1C(=S)N1CCCCC1)c1cc([N+](=O)[O-])cc([N+](=O)[O-])c1 | -0.2% (inactive) |
| Cc1c(C(=O)N(C)CCc2cnn(C)c2)oc2c(F)cccc12 | 0.2% (inactive) |
| COc1cccc(CN(C)CC2CCCN(CCc3ccc(Cl)cc3)C2)c1OC (stereo not given) | 0% (inactive) |
| O=C(CNCc1ccc(F)cc1)Nc1ccccc1-c1ccccc1 | 0.6% (inactive) |
| COCc1c(C(=O)OCC(=O)Nc2ccc(OC(F)F)cc2)oc2ccccc12 | 0.1% (inactive) |
| O=S(=O)(Nc1ccc(OC(F)(F)F)cc1)c1cccc2nonc12 | -0.1% (inactive) |
| O=c1ccc2cc(S(=O)(=O)N3CCN(c4ccccc4)CC3)ccc2o1 | 8.4% (active) |
| COc1cc(C(=O)NCCOC(=O)c2cccc(N(C)C)c2)cc(OC)c1OC | 0% (inactive) |
| Cc1nc2nc[nH]n2c(=O)c1NC(=O)c1cccc(OCC(C)C)c1 | 0.1% (inactive) |
| CS(=O)(=O)N(CC(=O)N1CCCCCC1)c1cccc(Cl)c1Cl | -0.1% (inactive) |
| CCOC(=O)c1ccc(NC(=O)CS(=O)(=O)c2cn(CC)c3ccccc23)cc1 | -0.1% (inactive) |
| Cc1cccc2cc(CN(Cc3cccs3)C(=S)NCc3ccco3)c(=O)[nH]c12 | 0% (inactive) |
| CN(Cc1ccccc1)CC(O)COc1ccc(CNCc2cc3ccccc3s2)cc1 (stereo not given) | 4.3% (active) |
| CCOC(=O)c1ccc(NC(=O)Cn2cnc3cc(C)c(C)cc32)cc1 | 3.2% (active) |
| O=C1OCCOC2CCCc3oc(-c4ccccc4)c1c32 (stereo not given) | 0.5% (inactive) |
| Cc1ccc(S(=O)(=O)N2CCCCC2)cc1NC(=O)[C@@H]1CCCN1C(=O)c1cccs1 | 0.1% (inactive) |
| O=S1(=O)CC(NCc2ccccc2)C(Nc2ccc(Cl)cc2)C1 (stereo not given) | 0% (inactive) |
| O=C(NCC1CCCCC1)NCC1CCCCC1 | -0.2% (inactive) |
| O=C(CN1CCN(Cc2ccccc2)CC1)Nc1ccc(F)c(F)c1 | -0.1% (inactive) |

| SMILES | activation |
| --- | --- |
| OC(COc1ccc(F)cc1Cl)CN1CCc2ccccc2C1 (stereo not given) | 0.1% (inactive) |
| CCc1ccccc1S(=O)(=O)Cc1ccc(C(=O)NCCc2ccccc2)o1 | 13% (active) |
| CCOC(=O)C1(CCOc2ccccc2)CCN(C(=O)c2cncs2)CC1 | 0.1% (inactive) |
| CCOCCCNC(=O)C1(O)c2cc(Br)ccc2NC(=O)N1c1ccc(C)c(C)c1 (stereo not given) | -0.2% (inactive) |
| CN(C)C(=S)Nc1ccc(Br)cc1Cl | 0.1% (inactive) |
| CCCS(=O)(=O)N1CCC(CCOc2ccccc2)(C(=O)OCC)CC1 | -0.1% (inactive) |
| CC(OC(=O)C1CC(=O)N(Cc2ccccc2)C1)C(=O)Nc1ccccc1[N+](=O)[O-] (stereo not given) | 0.2% (inactive) |
| Cc1c(C(=O)N2CCCC2)c(S(=O)(=O)NCC(C)c2ccccc2)c(C)n1C (stereo not given) | -0.1% (inactive) |
| O=[N+]([O-])c1ccc(C=Nc2ccc(Cl)cc2Cl)s1 | -0.4% (inactive) |
| O=C(Cc1ccc(S(=O)(=O)N2CCOCC2)s1)N1CCN(c2ccc(C(F)(F)F)cc2[N+](=O)[O-])CC1 | 0.7% (inactive) |
| Cc1ccc(S(=O)(=O)N2CCN(CC(=O)N/N=C/c3ccc(Br)s3)CC2)cc1 | -0.1% (inactive) |
| COc1ccc(OCc2cc(C(=O)N3CCCC3)no2)c2ccccc12 | 0.3% (inactive) |
| COc1ccc(CC(=O)Nc2nc(-c3ccc(F)c(F)c3)cs2)cc1OC | 2.7% (active) |
| O=C(Cn1c(=O)sc2ccccc21)Nc1ccc2c(c1)OCCO2 | 0.4% (inactive) |
| CCOc1ccc(C(=O)Nc2c3c(nn2-c2ccccc2)CS(=O)(=O)C3)cc1 | 0.3% (inactive) |
| CCOc1ccccc1Nc1nnc(SCC(=O)NCC2CCCO2)s1 (stereo not given) | 5.2% (active) |
| COC(=O)C(Cc1c[nH]c2ccccc12)NC(=O)CCNC(=O)c1ccco1 (stereo not given) | 0.2% (inactive) |
| COc1ccc(C23NCCN2C(=O)c2ccccc23)cc1 (stereo not given) | -0.1% (inactive) |
| CN(O)C(=S)c1ccccc1 | -0.2% (inactive) |
| O=C(Cn1ncc2c3ccccc3n(Cc3ccccc3)c2c1=O)NCc1ccccn1 | -0.4% (inactive) |
| CCOC(=O)C1(CCOC)CCN(Cc2cc3ccccc3s2)CC1 | 2% (active) |
| CC(C)c1cccc(C(C)C)c1Nc1cn[nH]c1 | 0.6% (inactive) |
| CCCN(CCC)C(=O)C1c2ccccc2Oc2ccccc21 | 0.2% (inactive) |
| Cn1nccc1C(=O)NC1CCCc2c1cnn2-c1ccc(F)cc1F (stereo not given) | 5% (active) |

| SMILES | activation |
| --- | --- |
| CCOC(=O)N1CCN(S(=O)(=O)c2ccc(C(=O)Nc3ccc(F)cc3F)cc2)CC1 | -0.1% (inactive) |
| CN1CCCc2cc(C#N)c(=O)[nH]c21 | 0% (inactive) |
| CC(C)[C@@H](C(=O)O)N(Cc1cccc(CN([C@H](C(=O)O)C(C)C)S(C)(=O)=O)c1)S(C)(=O)=O | -0.1% (inactive) |
| COc1ccccc1N1CCN(C(=O)c2cc(-c3ccc(Br)cc3)on2)CC1 | 9.8% (active) |
| O=C(CCSCCc1ccccn1)Nc1nccs1 | -0.1% (inactive) |
| O=C(CN1CCCCC1)NC(=O)Nc1ccccc1F | 0% (inactive) |
| Cc1ccc(CSc2ccc(S(=O)(=O)N3CCCCC3)cn2)cc1 | 0.2% (inactive) |
| O=C(Nc1cccc(Br)c1)C1CC(=O)N(C2CCCC2)C1 (stereo not given) | 0% (inactive) |
| COc1ccc(C2(CNC(=O)Cc3ccc(OC)c(OC)c3)CCCC2)cc1 | -0.3% (inactive) |
| CCn1c(SCc2cccc(C(=O)O)c2)nnc1-c1ccc(Cl)cc1 | 0% (inactive) |
| COCCNC(=O)C(OC(=O)c1cccs1)c1ccc(F)cc1 (stereo not given) | -0.1% (inactive) |
| COc1ccc(C2c3[nH]c4ccccc4c3C[C@H]3C(=O)N(CC(C)C)CC(=O)N23)c(OC)c1 (stereo not given in full) | 0.3% (inactive) |
| CN1CCN(S(=O)(=O)c2cccc(C(=O)Nc3sccc3C#N)c2)CC1 | 8.2% (active) |
| CCN(CC)CCNCc1ccc(OCc2ccc(Cl)nc2)c(OC)c1 | 0.3% (inactive) |
| CCN(CC)CC1(O)CCN(C(=O)c2ccc(Cl)c(Cl)c2)CC1 | -0.1% (inactive) |
| Cc1ccc(C(=O)C(=S)N2CCOCC2)cc1 | 0% (inactive) |
| COc1ccc(-c2oc(/N=C/N3CCCC3)c(C#N)c2-c2ccc(OC)cc2)cc1 | 0.1% (inactive) |
| CN(CC(=O)Nc1cccc(F)c1)C(=O)C1=COCCO1 | 0.1% (inactive) |
| O=C(c1ccc(F)cc1)C1CCN(Cc2cn[nH]c2-c2ccccc2)CC1 | -0.1% (inactive) |
| CC1(C)CC(=O)C=C(NC2CC(C)(C)NC(C)(C)C2)C1 | -0.2% (inactive) |
| CCOCCCNCc1ccc(OCc2ccc(F)cc2)c(OC)c1 | 0.1% (inactive) |
| CN(C)CCCNC(=O)/C=C/c1ccc(OCc2c(F)cccc2Cl)cc1 | 13.4% (active) |
| Cc1ccc(F)c(S(=O)(=O)NC(=O)C2(C)CCN2C(=O)c2ccco2)c1 (stereo not given) | -0.2% (inactive) |
| Cc1cc(C)c(S(=O)(=O)n2cc(C(C)C(N)C(=O)O)c3ccccc32)c(C)c1 (stereo not given) | -0.2% (inactive) |

| SMILES | activation |
| --- | --- |
| COc1cc(C(C)=O)ccc1OC(=O)CN1C(=O)c2ccccc2C1=O | -0.1% (inactive) |
| COc1cccc(CN(C)CC(O)COC(c2ccccc2)c2ccccc2C)c1 (stereo not given) | 0.1% (inactive) |
| CC(=O)N/C(=C/c1ccc(OC(F)F)cc1)C(=O)O | -0.4% (inactive) |
| CCOc1cc(CNCCN(C)C)c(Cl)cc1OCC(=O)NCCc1ccccc1 | 0.7% (inactive) |
| Cc1ccc(Nc2cc(=O)n(C3CCCCC3)c(=O)[nH]2)cc1C | 0.5% (inactive) |
| COc1ccc(C)cc1NC(=O)CN(C)S(=O)(=O)c1ccc2c(c1)n(C)c(=O)c(=O)n2C | -0.2% (inactive) |
| CC(=O)Oc1cccc(N2C(=O)CC(Nc3ccc(N4CCOCC4)cc3)C2=O)c1 (stereo not given) | 0.6% (inactive) |
| Clc1ccc(-c2cc(C3CCNCC3)[nH]n2)c(Cl)c1 | 11.1% (active) |
| CCOc1ccc(NC(=O)c2ccc(NC(=O)C3CCCO3)cc2)cc1 (stereo not given) | 0.1% (inactive) |
| Nc1cccnc1Sc1ccccc1 | 0% (inactive) |
| OC[C@@H]1CN(Cc2ccc(-c3ccccc3)cc2)C[C@H](n2cnc3c(NC4CCCC4)ncnc32)O1 | 7.5% (active) |
| OCC1OC(n2cnc3c(N4CCCC4)ncnc32)C(O)C1O (stereo not given) | -0.1% (inactive) |
| Clc1ccc(-c2cc(-c3ccccn3)on2)c(Cl)c1 | 0.1% (inactive) |
| O=C(Nc1cc(S(=O)(=O)Nc2ccc(Cl)cc2)ccc1O)c1ccc(F)cc1F | 0.4% (inactive) |
| Cc1ccc(NC(=O)c2ccc(Oc3ncccn3)cc2)cc1 | 5.5% (active) |
| COc1cc(CNCCN(C)C)ccc1OCc1c(F)cccc1Cl | 8.5% (active) |
| COc1cccc(C(=O)Nc2nnc(S(=O)(=O)N3CCCCC3)s2)c1 | 10.9% (active) |
| CCc1noc(C)c1C(=O)N1CCCSC1=Nc1ccccc1OC | -0.1% (inactive) |
| COc1ccccc1N1CCN(C(=O)c2cc(=O)c3cc(C)cc(C)c3o2)CC1 | -0.2% (inactive) |
| COc1c(C)cc(C(O)c2ncc(-c3cccc(C(F)(F)F)c3)[nH]2)cc1C (stereo not given) | 0.3% (inactive) |
| COc1ccc(Cl)cc1NC(=O)NCC1CCN(Cc2ccccc2F)CC1 | 1% (inactive) |
| CC(NC(=O)COC(=O)Cn1cc(C(F)(F)F)ccc1=O)c1ccccc1 (stereo not given) | -0.1% (inactive) |
| CC(C)C(c1nnnn1C(C)(C)C)N1CCN(Cc2cccnc2)CC1 (stereo not given) | -0.3% (inactive) |
